Compound activity: PubChem BioAssay, National Center for Advancing Translational Sciences (NCATS)
An excerpt weighted towards active compounds, which were near 8.7% of everything screened.
Vaccinia Venus: inhibitors of vaccinia virus (Venus reporter) | Vaccinia virus Venus reporter expression, fluorescence | Potency, µM (titrated, usually from 36.5 µM), inactives show top-dose activity change, negative = inhibition, actives largely listed as inhibitors | 330,000 compounds, 0.46% hits; calls by dose curve; tested in A549 cells; note: nearly all actives have a fitted effect of over 30% in size
Pf growth 48h: inhibits P. falciparum growth in the first generation, 48 h; Potency, µM (top dose mostly 28.7 µM), inactives show at the top dose activity change, negative = inhibition, usual class: inhibitors; 310,000 compounds, 5.9% hits; P. falciparum luciferase growth in erythrocytes, 48 h; AID 504832
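Here the parasites carry a stable luciferase gene and grow inside erythrocytes in Albumax-based RPMI medium with compound for one erythrocytic cycle. Activity is scored as loss of luminescent signal.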
AMA1-RON2 inh: AMA1-RON2 (P. falciparum) interaction inhibition; AlphaScreen AMA1-biotinylated RON2 peptide binding; Potency, µM (top dose mostly 58.2 µM), without a hit: at the highest dose activity change, negative = inhibition, actives largely listed as inhibitors; 360,000 compounds, 0.2% hits;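 note: 0% = vehicle wells and -100% = peptide control; nearly all actives have a fitted effect of over 45% in size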
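AMA1 (3D7) with his tag at 25 nM final met compounds first, then biotinylated RON2 peptide at 25 nM; detection used donor plus acceptor beads, 10 µg/mL apiece, read by AlphaScreen after 30 min at room temperature.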
Vaccinia mCherry: vaccinia inhibition (mCherry reporter) | Vaccinia virus mCherry reporter infection, fluorescence | Potency, µM (titrated, usually from 36.5 µM), for inactives: at the top dose activity change, negative = inhibition, usual class: inhibitors | 310,000 compounds, 0.63% hits; calls by dose curve; tested in A549 cells; note: nearly all actives have a fitted effect of over 35% in size
Pf growth 96h: P. falciparum growth inhibition at 96 hours | P. falciparum luciferase reporter growth, 96 h | Potency, µM (top dose mostly 28.7 µM), without a hit: at the top dose activity change, negative = inhibition, hits mostly inhibitors | 320,000 compounds, 6.9% hits | AID 504834
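Two-generation exposure (96 h) targets delayed-death phenotype. Reporter parasites carrying integrated firefly luciferase, in red cells at 2% hematocrit and 0.05% parasitemia final, kept at 37 C, 5% CO2; luminescence loss indicates inhibition.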
Numbers without * were called inactive; i = inactive; ? = inconclusive; / = no result given; [ ] = another dose, or the depositor's remark. Unless noted, calls come from the whole dose curve; as a rule, active = well fitted curve in the direction sought with a large enough effect; inconclusive = small, poorly fitted or top-dose-only effect, or another doubt; inactive = no such curve, though single readings can be large; an effect the other way counts as inactive or inconclusive. Unless noted, % is set by controls: 0 for no effect and ±100 for the full control effect; potency is the fitted concentration of half-maximal effect.

SMILES	Vaccinia Venus	Pf growth 48h	AMA1-RON2 inh	Vaccinia mCherry	Pf growth 96h
C[C@](N)(Cc1ccc(O)cc1)C(=O)O	/	1%	/	/	7%
Cc1ccc(-c2[nH]c3ccccc3c2C(C[N+](=O)[O-])c2ccco2)cc1 (stereo not drawn)	?	9.3µM*	-8%	/	/
Fc1ccc(CNc2nc3ccc(Cl)cc3n3nnnc23)cc1	-3%	/	/	-17%	/
CCOc1ccc(NC(=O)N(Cc2cn(CC)c3ccccc23)C2CCCCCC2)cc1	-24%	/	/	?	/
CCn1nc(C)c(CN2CCc3c([nH]c4ccccc34)C2c2ccc(F)c(OC)c2)c1C (stereo not drawn)	-19%	2.6µM*	40µM*	-28%	?
COc1ccccc1N(C)c1cc2c(c3c1ccn3C)C1CCC2C1 (stereo not drawn)	6%	/	13µM*	64%	/
COc1cccc(CN2C(=O)NC(C)(C3CCN(Cc4cc(F)cc(F)c4)CC3)C2=O)c1OC (stereo not drawn)	-16%	/	/	i	/
Cc1cc(C)c(/C=C/c2onc(C)c2S(=O)(=O)N2CCC(C(=O)NCCc3ccccc3)CC2)c(C)c1	-6%[7.34 µM]	/	/	-3%[7.34 µM]	/
Cc1cccc(NC(=O)Nc2nnc(N3CCCCC3C)s2)c1C (stereo not drawn)	-7%	/	-8%	0%	2.1µM*
O=S(=O)(c1ccc(Oc2ccc(Cl)cc2)c(S(=O)(=O)N2CCCCC2)c1)N1CCCCC1	/	4.7µM*	4%	/	/
COc1ccc(OC)c(NC(=O)CCN2CCN(Cc3ccccc3)CC2)c1	-2%	13µM*	-3%	-16%	-5%
CC1CCCN(CCCNC(=O)C2CC(=O)N(CCc3ccccc3)C2)C1 (stereo not drawn)	/	-7%	-1%	/	15µM*
Cc1cccc(N2C(=O)N(Cc3cccc(C#N)c3)c3ccccc3S2(=O)=O)c1	4%	/	/	11%	/
CC(=O)NC1=C(NC2CCS(=O)(=O)C2)C(=O)c2ccccc2C1=O (stereo not drawn)	?	10µM*	-8%	-18%	?
COC(=O)c1sc2ccccc2c1NC(=O)c1ccc(S(=O)(=O)N2CC(C)CC(C)C2)cc1 (stereo not drawn)	-6%	-10%	-3%	-8%	-15%
Cc1cccc(C)c1OCC(=O)NCc1nnc(SCC(=O)NC2CCCCC2)n1C	/	12µM*	0%	/	27%
COc1ccc(-c2csc(Nc3ccccc3)[n+]2CC(O)c2ccc([N+](=O)[O-])cc2)cc1 (stereo not drawn)	/	1.3µM*	?	/	1.5µM*
CCc1ccc2c(c1)-c1ccccc1S(=O)(=O)N2CC(=O)N1CCC(C)CC1	-15%	/	/	-13%	/
Cn1c(=O)c([N+](=O)[O-])c(NCc2ccccc2)c2ccccc21	-20%	0%	-1%	/	8.3µM*
CCN1C(=O)C(CC(=O)Nc2cccc(C(C)=O)c2)S/C1=N\c1ccccn1 (stereo not drawn)	-26%	19%	-12%	i	-11%
Cc1ncc2c(c1CNC(=O)c1ccc3c(c1)OCO3)CCN(C(=O)/C=C/c1ccccc1Cl)C2	-8%	/	/	-8%	/
Cc1onc(-c2c(Cl)cccc2Cl)c1C(=O)NCc1ccccn1	-11%	-18%	-8%	i	2.1µM*
Cc1ccc(C)c2c1NC(C(=O)O)C1CC=CC21 (stereo not drawn)	-6%	/	/	3%	/
Cc1cc(=O)oc2cc(O)cc(O)c12	27%	/	-5%	-27%	/
Cc1cc(N=Nc2c(O)c3ccccc3[nH]c2=O)ccc1N=Nc1ccc(C(=O)N(C)C)cc1	-30%	1.9µM*	-5%	-10%	2.1µM*
SMILES	Vaccinia Venus	Pf growth 48h	AMA1-RON2 inh	Vaccinia mCherry	Pf growth 96h
C=C(C)COc1ccc2c(C)c(CCC(=O)N3C[C@H]4C[C@@H](C3)c3cccc(=O)n3C4)c(=O)oc2c1	3%	?	-8%	-7%	2.6µM*
Cc1ccc(C(C)C)c(OCc2ccc(C(=O)Nc3ccc(S(N)(=O)=O)cc3C)o2)c1	-26%	/	/	-27%	/
CSCCC(NC(=O)CCC(=O)OCC(=O)[C@@]1(O)CCC2[C@@H]3CCC4=CC(=O)C=C[C@]4(C)C3[C@@H](O)C[C@@]21C)C(=O)O (stereo partly drawn)	-25%	5.2µM*	0%	i	?
CC(C)COc1ccc(C(=O)N/C(=C\c2cccc([N+](=O)[O-])c2)C(=O)OC(C)C)cc1	-4%	0.15µM*	-8%	/	13%
CCc1ccccc1NC(=O)Cn1nnc(-c2nc(-c3ccc(C)cc3)no2)c1N	2%	/	/	2%	/
COC(=O)c1ccc(C23CC4(C2)[C@H](CN(Cc2ccc(-c5ccccc5)cc2)[C@@H]4c2ccccc2)C3c2ccccc2)cc1 (stereo partly drawn)	-8%	?	0%	-8%	?
C/C1=C2N=C(/C=C3N=C(/C(C)=C4\[N-]C(C)(C5N=C1C(C)(CCC(=O)NCC(C)OP(=O)([O-])O[C@H]1C(O)C(n6cnc7cc(C)c(C)cc76)O[C@@H]1CO)C5CC(N)=O)C(C)(CC(N)=O)C4CCC(N)=O)C(C)(CC(N)=O)C\3CCC(N)=O)C(C)(C)C/2CCC(N)=O.[CH2-]C1OC(n2cnc3c(N)ncnc32)C(O)C1O.[Co] (stereo partly drawn)	/	8.5µM*	/	/	6.7µM*
O=C(c1ccncc1)c1nccn1-c1ccccn1	-12%	-6%	-3%	i	13µM*
CC(C)CCNC(=O)CCn1c(=O)c2cccn2c2cccnc21	-5%	/	/	-11%	/
Cc1ccc(C)c(NC(=O)CN(Cc2ccccc2)S(=O)(=O)c2ccc3nc(C)sc3c2)c1	-21%	/	/	-10%	/
COc1ccc(CNC(=O)Cc2coc3ccc(C)cc23)cc1	-3%	/	/	-5%	/
O=C(C[n+]1ccncc1)c1ccc2ccccc2c1	1%	/	/	23%	/
Cc1ccc(S(=O)(=O)c2nc(-c3cccc(Br)c3)oc2N2CCCCCC2)cc1	-17%	/	/	-16%	/
COC(=O)[C@@H]1CCCN1C(=O)CCc1nnc(C2CCCCC2)o1	-5%	24%	-9%	i	17µM*
CCOc1ccccc1C(=O)N[C@H](C(=O)Nc1ccc(OC)c(S(=O)(=O)N2CCOCC2)c1)C(C)C	-28%	13µM*	-17%	-21%	?
CCOc1ccc(-c2c(C(=O)N/N=C/c3ccc(C)cc3)nnn2-c2nonc2N)cc1	/	?	1%	/	-11%
O=C(Nc1cccc(-c2cccc(Cl)c2)c1)C1CCN(Cc2ccccn2)CC1	-27%	?	18%	?	5%
Cc1ccc(-n2c(SCC(=O)NCc3ccco3)nc3nc4c(cc3c2=O)COC(C)(C)C4)cc1	-17%	9.3µM*	1%	/	-11%
CN1CCN(c2ccc(Cl)cc2NC(=O)c2ccc([N+](=O)[O-])cc2)CC1	/	?	0%	/	?
CSc1nc(C)c(C(=O)C[n+]2ccccc2C)cc1C#N	13%	15µM*	-18%	?	?
CC1CCCC(C)N1C(=O)CSc1nnc(CSc2ncccn2)n1C (stereo not drawn)	-3%	-6%	17%	-7%	10µM*
CCCCCC(=O)NNC(=S)NC(C)=O	-12%	?	0%	-6%	71%
CCC(C)N(CC(=O)Nc1cccc(C)c1C)C(=O)CCl (stereo not drawn)	?	?	11%	4.5µM*	3.7µM*
